Results from PubChem BioAssay (NCI).
The panel holds about 83,000 compounds, 20% with a hit somewhere; the sample as a whole holds those more often.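 Growth was measured after 48 h exposure to one concentration of compound in 96-well plates. Values under 10 count as active.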 Unmarked numbers belong to inactive results. The source made the active and inactive calls.

How the values were obtained:
Experiment in all cases: NCI-60 one-dose screen, 48 h (100 = growth as untreated, 0 = no growth, -100 = all killed)
Settings in all cases: 10 µM unless noted
T-47D breast = system: T-47D breast
BT-549 breast = system: BT-549 breast
MCF7 breast = system: MCF7 breast
HCT-116 colon = system: HCT-116 colon
HCC-2998 colon = system: HCC-2998 colon
KM12 colon = system: KM12 colon
MDA-MB-435 melanoma = system: MDA-MB-435 melanoma
SW-620 colon = system: SW-620 colon

SMILES | growth (T-47D breast) | growth (BT-549 breast) | growth (MCF7 breast) | growth (HCT-116 colon) | growth (HCC-2998 colon) | growth (KM12 colon) | growth (MDA-MB-435 melanoma) | growth (SW-620 colon)
CS(=O)(=O)c1ccc(/C(=N/N=C(N)N)c2ccc(Cl)cc2)cc1 | 89% | 85% | 32.8% | 73.8% | 91.2% | 72% |  | 
CCCC[n+]1ccc(SCC(=O)n2ccc3ccccc32)c2ccccc21 | 73.3% |  | 83% | 93.1% | 109% | 92.5% | 101% | 102%
CCOC(=O)c1ccc(NC2=CC(=O)C(C)=C(C)C2=O)cc1 | 43.2% | 91.1% | 62.7% | 56.5% | 101% | 46.1% |  | 101%
C#Cc1cc(C(=O)Nc2ccc(CNCCN3CCOCC3)c(C(F)(F)F)c2)ccc1C | 82.1% |  | 83.5% | 90.2% | 102% | 96.2% | 94.9% | 97.5%
COc1ccc(C2c3[nH]c4ccc(Cl)cc4c3CCN2c2oc(CO)nc2C#N)cc1 (stereo unspecified) | 43.1% |  | 32% | 32.1% | 57% | 23.4% | 15.2% | 32.9%
O=C(CSc1nc2ccccc2c(=O)n1-c1ccc(S(=O)(=O)Nc2ccc(Cl)nn2)cc1)Nc1ccc(S(=O)(=O)Nc2ccc(Cl)nn2)cc1 | 98.1% |  | 95.3% | 105% | 120% | 99.4% | 99.7% | 98.4%
CCOC(=O)c1c(NC(=O)c2cccc(C(F)(F)F)c2)sc2c3c(ccc12)OCN(C)C3 | -38.2% (active) |  | -81.9% (active) | -89.4% (active) | -88.9% (active) | -11.3% (active) | -55.5% (active) | -76.5% (active)
CN(C)S(=O)(=O)c1ccc(-c2nc(C(Cl)Cl)nc3cc(-c4ccc(F)cc4)nn23)cc1 | 38% |  |  | -0.738% (active) | 8.78% (active) | 7.53% (active) | 6.53% (active) | 4.42% (active)
CCOC(=O)C(=O)Nc1ccc2c(ccn2C(=O)c2cccc(F)c2)c1 | 99.1% | 88.8% | 89.6% | 102% | 103% | 98.2% |  | 
CCC(=C(c1ccc(OCCN(C)C)cc1)c1ccc(OCCN(C)C)cc1)c1ccc(Cl)cc1 | -56% (active) |  | -72.8% (active) | -67.7% (active) | -72.4% (active) | -49.1% (active) | -88.6% (active) | -72.4% (active)
CC1CC(=O)C2=C(C1)Nc1ccc(Br)cc1CC2c1c[nH]c2ccc(Br)cc12 (stereo unspecified) | 33.4% | 64.9% | 16.7% | 24.2% | 69.6% | 28.1% |  | 
Cc1ccc(C(=O)Nc2ccc(CNCCN3CCNCC3)c(C(F)(F)F)c2)cc1C#Cc1cnc2cccnn12 | 3.12% (active) |  | -82.9% (active) | -58.5% (active) | 3.91% (active) | -45.6% (active) | -76.2% (active) | 
CCN(CC)S(=O)(=O)c1ccc(-c2nc(C(Cl)Cl)nc3cc(C)nn23)cc1 | 60.9% |  | 23.5% | 10% | 23.8% | 8.52% (active) | 14.8% | 6.12% (active)
CCN(CC)S(=O)(=O)c1ccc(-c2nc(C(Cl)Cl)nc3cc(-c4ccc(F)cc4)nn23)cc1 | 28% |  | 19.4% | 28.6% | 7.38% (active) | 9.84% (active) | 25.6% | 23.5%
CCOC(=O)c1c(NC(=O)c2ccc(C(F)(F)F)cc2)sc2c(CN3CCN(C)CC3)c(O)ccc12 | -35% (active) |  |  | -92.5% (active) | -74.9% (active) | -21.2% (active) | -61.5% (active) | -71.2% (active)
CC1(C)C=Cc2cc(/C(N)=N/C(N)=N/c3nc4ccccc4s3)ccc2O1 | 77.6% | 86.1% | 67.2% | 59.2% | 109% | 61.5% |  | 

SMILES | growth (T-47D breast) | growth (BT-549 breast) | growth (MCF7 breast) | growth (HCT-116 colon) | growth (HCC-2998 colon) | growth (KM12 colon) | growth (MDA-MB-435 melanoma) | growth (SW-620 colon)
CC(=O)N(O)CCCCCNC(=O)CCC(=O)N(O)CCCCCNC(=O)CCC(=O)N(O)CCCCCN(CCCCCCCCCC[P+](c1ccccc1)(c1ccccc1)c1ccccc1)CCCCCCCCCC[P+](c1ccccc1)(c1ccccc1)c1ccccc1 | -4.99% (active) | -30.7% (active) | 5.05% (active) | 3.76% (active) | 4.2% (active) | 4.3% (active) |  | 12.2%
CCCCCCCCCCCC(=O)NC(C)(C)C(=O)N1CCCC1C(=O)NC(C)(C)C(=O)NC(C)(C)C(=O)N1CCCC1C(=O)NC(C)(C)C(=O)NC(C)(C)C(=O)N1CCCC1C(=O)NC(C)C(=O)NCCC(=O)NC(C)C(=O)NC(C)(C)C(=O)NC(C)(C)C(=O)NC(C)(C)C(=O)NCCC(=O)NC(C)(C)C(=O)NC(C)(C)C(=O)NC(C)(C)C(=O)NC(C)C(=O)NCCC(=O)O (stereo unspecified) |  | -97.1% (active) | -81.5% (active) | -94.8% (active) | -92.4% (active) | -98.5% (active) | -89.9% (active) | -92.3% (active)
CCN(CC)c1ccc(/C=N/NC(=O)c2ccc(NS(C)(=O)=O)cc2)c(O)c1 |  | 11.6% | 6.08% (active) | 21.7% | 38.5% | 15.2% | 28.8% | 36.9%
O=C1[C@@H]2Cc3c([nH]c4ccccc34)[C@@H](c3ccc(Cl)cc3)N2C(=O)CN1C1CCN(Cc2c(F)cccc2F)CC1 |  | 46.3% | 15.3% | 17.8% | 6.16% (active) | 35.1% | 46.9% | 48.6%
Cc1[nH]c(C(=O)Nc2ccc(C(=O)NCC3CCNCC3)cc2OC(C)C)c(Cl)c1Cl |  | 92.6% | -76.3% (active) | 33.2% | 55.3% | 56% | 72.2% | 
Brc1ccc(-c2cc(-c3ccc4c(c3)OC=CO4)n[nH]2)s1 |  | 91.3% | 20.7% | 91.5% | 84.5% | 58.6% | 15.3% | 79.1%
CCOC(=O)c1cccc(NC2=C(Cl)C(=O)C(C)=C(C)C2=O)c1 |  | 131% | 84.7% | 84.9% | 111% | 89.6% |  | 100%
Cc1[nH]c(C(=O)Nc2ccccc2OCc2cccc(C(=O)NCCN)c2)cc1Cl |  | 104% |  | 38.2% | 109% | 86.4% | 20.6% | 32.4%
CCNC(=O)Oc1ccc(/C(=C(/C)c2ccc(OC)cc2)c2ccc(OCCN3CCCCCC3)cc2)cc1 |  | 73.3% | 8.81% (active) | 13.4% | 67.9% | 39.6% | 43.7% | -25.9% (active)
O=S1SC(c2ccccc2)=NN1c1cc(F)cc(F)c1 (stereo unspecified) |  | 7.34% (active) | 35.6% | 16.5% | 79.6% | 41.7% | 63.3% | 59.2%
CCOC(=O)c1ccccc1NC1=C(Cl)C(=O)c2nc(C)ccc2C1=O |  | 114% | 87.5% | 99.1% | 97.2% | 105% | 111% | 94.8%
COc1ccccc1Cn1cc(C#N)c(N)c1C(=O)c1ccc(Br)cc1 |  | 103% | 91.5% | 93.9% | 103% | 96.5% | 94.4% | 100%
CCN(CC)c1ccc(/C=N/NC(=O)c2ccc(S(N)(=O)=O)cc2)c(O)c1 |  | 26.5% | 6.43% (active) | 24.2% | 37.3% | 24.2% | 31.1% | 35%
CC1=C(C)C(=O)C(Nc2cccc(C(=O)OC(C)(C)C)c2)=C(Cl)C1=O |  | 106% | 46.3% | 72.6% | 99% | 99.2% | 103% | 
Cc1ccc(/C(N)=N/C(N)=N/c2nc3ccccc3s2)cc1 |  | 102% | 74% | 86% | 104% | 64.1% | 103% | 107%
